{"source": "ChEMBL document CHEMBL3988442", "about": "“University of Dundee, Small-Polar-MMV Screening Library” (2021)", "note": "Among all 48,000 compounds or so, about 13,000 (27%) showed an effect of 50% or more. The list shows a part of the results."}
{"system": "Wolbachia pipientis", "assay": "Anti-Wolbachia Cell-Based Screen", "assay_type": "functional", "design": "scale not given: in the data most compounds retested in dose-response had high values", "conditions": "5 µM", "units": {"Percent Effect": "%"}}
{"smiles": "CN(Cc1n[nH]c(=O)n1Cc1cccs1)S(C)(=O)=O", "Percent Effect": 2.826}
{"smiles": "CCN1C(=O)C[C@@H]2[C@@H]1CCN2S(=O)(=O)c1cccc(C)c1", "Percent Effect": -32.48}
{"smiles": "CN(C)C(=O)Cn1ccc2cc(NC(=O)N3CCOCC3)ccc21", "Percent Effect": -7.307}
{"smiles": "N#Cc1cc2c(=O)n(CC(O)Cc3ccccc3)ccc2[nH]c1=O", "note": "(stereo unspecified)", "Percent Effect": -6.856}
{"smiles": "O=C(Cc1ccccc1)N1CC(=O)N(Cc2ccco2)CC(O)C1", "note": "(stereo unspecified)", "Percent Effect": 119.5}
{"smiles": "NC(=O)C(NC(=O)CCc1ccc(Cl)s1)c1ccccc1", "note": "(stereo unspecified)", "Percent Effect": 7.544}
{"smiles": "OCCc1cc(CC2(NCc3ccncc3)COC2)no1", "Percent Effect": 9.116}
{"smiles": "O=C(NCCOc1ccc(F)c(F)c1)NCc1ccncc1", "Percent Effect": -13.71}
{"smiles": "O=C(c1cccc(Cl)c1Cl)N1CCN(CC(O)Cn2cccn2)CC1", "note": "(stereo unspecified)", "Percent Effect": -7.394}
{"smiles": "Cc1ncncc1C(=O)N1CCCC1c1c(C)nn(C)c1Cl", "note": "(stereo unspecified)", "Percent Effect": 95.8}
{"smiles": "COCCN1CCN(C(=O)c2ccc(C)cc2OC)[C@H]2CS(=O)(=O)C[C@H]21", "Percent Effect": 5.009}
{"smiles": "Cc1nn(C)c(N2CCOCC2)c1CNCc1ccc(N(C)C)nc1", "Percent Effect": 80.75}
{"smiles": "CN1CCN(CC2CC2)C(=O)c2cnc(N3CCOCC3)nc21", "Percent Effect": 128}
{"smiles": "Cc1cc(CNc2ccc(C(=O)N3CCCC(C)C3)cc2C)no1", "note": "(stereo unspecified)", "Percent Effect": 0.152}
{"smiles": "Cc1cnn(C2CCCN(C(=O)Cn3ccc(=O)n(C)c3=O)C2)c1", "note": "(stereo unspecified)", "Percent Effect": -20.71}
{"smiles": "O=C(OCc1ccccc1)c1cccc(NC(=O)C2COCCO2)c1", "note": "(stereo unspecified)", "Percent Effect": -10.37}
{"smiles": "O=C(C1CC2(CCNCC2)CN1)N1CCN(c2ccccc2)CC1", "note": "(stereo unspecified)", "Percent Effect": -0.8952}
{"smiles": "O=C(O)C(F)(F)F.c1ccc(CN2Cc3[nH]nc(COCC4CC4)c3C2)nc1", "Percent Effect": -4.447}
{"smiles": "Cc1ccc(-c2ccc(C(=O)NCCC(=O)N(C)C)c(F)c2)cc1", "Percent Effect": -15.57}
{"smiles": "CNC(=O)N1CCC2(COCc3c(C)nc(NCc4ccco4)nc32)C1", "note": "(stereo unspecified)", "Percent Effect": -16.5}
{"smiles": "COCc1cc(O)nc(C2CCCN(Cc3ccc(OC)cc3)C2)n1", "note": "(stereo unspecified)", "Percent Effect": 126.6}
{"smiles": "CC(C)c1nc(C2CCCN(c3nccc(C(F)(F)F)n3)C2)no1", "note": "(stereo unspecified)", "Percent Effect": 4.176}
{"smiles": "CCC(C(=O)N(Cc1ccccc1OC)C1CC1)n1cccn1", "note": "(stereo unspecified)", "Percent Effect": -4.851}
{"smiles": "O=C(c1ccccc1-n1cccn1)N1CCC(Nc2cccnn2)CC1", "Percent Effect": 157.4}
{"smiles": "NC(=O)C(NC(=O)c1ccc(NC2CC2)nc1)c1ccccc1", "note": "(stereo unspecified)", "Percent Effect": 15.13}
{"smiles": "O=C(O)C(F)(F)F.O=C1N(Cc2cccnc2)CCC12CCCN(c1ncc(F)cn1)C2", "note": "(stereo unspecified)", "Percent Effect": 109.4}
{"smiles": "Cc1cc(C)c(C(=O)NC2CCN(c3ncccc3C#N)CC2)c(=O)[nH]1", "Percent Effect": 4.704}
{"smiles": "CCCN(CCC)S(=O)(=O)NCCc1cc(C)ccc1OC", "Percent Effect": -23}
{"smiles": "Cc1ccc(C(C)NC(=O)N2CCN(C(=O)CC(F)(F)F)CC2)o1", "note": "(stereo unspecified)", "Percent Effect": -14.24}
{"smiles": "Cc1ncc(CN2CCN(C(=O)C3CCC3)[C@@H]3CS(=O)(=O)C[C@@H]32)cn1", "Percent Effect": 112.3}
{"smiles": "CN(Cc1cnccn1)C(=O)c1ccnc(OC2CCC2)c1", "Percent Effect": -12.54}
{"smiles": "Cc1nc2n(n1)CC(NCc1nc(-c3cccnc3)no1)CC2", "note": "(stereo unspecified)", "Percent Effect": -5.692}
{"smiles": "Cn1ccc(NCc2cc3cc(F)ccc3o2)n1", "Percent Effect": 107}
{"smiles": "NC(=O)c1cncc(Oc2cccc(CN3CCCC3)c2Cl)n1", "Percent Effect": 9.192}
{"smiles": "O=C(NCc1nnc2ccccn12)N1CCOC(c2cccs2)C1", "note": "(stereo unspecified)", "Percent Effect": -3.405}
{"smiles": "Cc1cc(C)cc(N(CCC#N)C(=O)CN2CCCC2c2cccs2)c1", "note": "(stereo unspecified)", "Percent Effect": -27.93}
{"smiles": "O=C(c1cc2c([nH]c1=O)CCC2)N1CCCC1c1ccccn1", "note": "(stereo unspecified)", "Percent Effect": -3.505}
{"smiles": "Cc1nc(CNC(=O)Nc2ccc3c(ccn3CCN(C)C)c2)no1", "Percent Effect": -28.14}
{"smiles": "Cc1ccoc1C(=O)NC1CCN(C(=O)Nc2ccccn2)CC1", "Percent Effect": 143.8}
{"smiles": "NC(=O)N1CCCN(CCCSCc2ccccc2)CC1", "Percent Effect": -22.93}
{"smiles": "N#Cc1ccc(SCCC(=O)NC(N)=O)cc1", "Percent Effect": 0.3622}
{"smiles": "CCc1ncnc2c1CCN(c1ncc(F)cn1)CC2", "Percent Effect": -14.13}
{"smiles": "COc1ccccc1NCc1cscn1.Cl", "Percent Effect": -2.575}
{"smiles": "Cn1cc(C(=O)Nc2cccc(Oc3ccncc3)c2)ccc1=O", "Percent Effect": -26.42}
{"smiles": "Cn1cccc1-c1cc(C(=O)N2CCCC2c2ccc(C(N)=O)s2)[nH]n1", "note": "(stereo unspecified)", "Percent Effect": -10.74}
{"smiles": "O=C(NCCc1ccsc1)c1ccoc1", "Percent Effect": 7.959}
{"smiles": "COc1ccc(S(=O)(=O)N2CCOC[C@H](Oc3cnccn3)C2)cc1", "Percent Effect": -5.156}
{"smiles": "CN(C)CC1CSCCCN1C(=O)c1ccc(-n2cccc2)cc1", "note": "(stereo unspecified)", "Percent Effect": 106.7}
{"smiles": "O=C(Cc1cccs1)N1CCC(O)(CN2CCc3ccccc3C2)C1", "note": "(stereo unspecified)", "Percent Effect": 105.2}
{"smiles": "CC1CCN(C(=O)c2cn(-c3cc(N4CCOCC4)ncn3)cn2)CC1", "Percent Effect": 4.259}
{"smiles": "O=S(=O)(NCC1(O)CCOc2ccccc21)c1cccs1", "note": "(stereo unspecified)", "Percent Effect": -3.854}
{"smiles": "Cc1noc(C)c1CN1CCn2cc(CNC(=O)C3CCC3)nc2C1.O=C(O)C(F)(F)F", "Percent Effect": -7.774}
{"smiles": "COCCN1CCC(NCc2ccc(Cl)cc2)C1", "note": "(stereo unspecified)", "Percent Effect": 79.9}
{"smiles": "COc1cccc(CN2CC[C@H](c3nnc(C)o3)C2)c1", "Percent Effect": 12.81}
{"smiles": "CC(c1ccccc1)N1CCC(NC(=O)CCc2ccsc2)CC1", "note": "(stereo unspecified)", "Percent Effect": 5.953}
{"smiles": "Cc1ocnc1C(=O)N1CCN(C(=O)CC(C)C)[C@@H]2CS(=O)(=O)C[C@@H]21", "Percent Effect": -7.127}
{"smiles": "CC(=O)N1CCC(C)(c2cc[nH]n2)CC1", "Percent Effect": 158.8}
{"smiles": "CCN1CCN(C(=O)c2ccc3c(c2)OCC(=O)N3)[C@H]2CS(=O)(=O)C[C@H]21", "Percent Effect": -0.2208}
{"smiles": "NC(=O)NC1CCN(Cc2ccc3c(c2)CCC3)CC1", "Percent Effect": -13.21}
{"smiles": "O=C(c1cnccn1)N1CCN(Cc2ccncc2)c2ncccc2C1", "Percent Effect": -4.343}
{"smiles": "CCN(C(=O)NCc1cccnc1N(C)C)C(C)c1cccnc1", "note": "(stereo unspecified)", "Percent Effect": -18.28}
